A number with no mark means an inactive call. Results filed as inconclusive are left out. A call without a number means that no potency is given here. Calls of active or inactive are those of the source. Unless noted, calls follow the shape of the dose curve; as a rule, active = well fitted curve in the direction sought with a large enough effect in the repeat runs; inconclusive = weak or mixed curves; inactive = no such curve, though single readings can be large; an effect the other way counts as inactive or inconclusive.
Assays:
[1] = target: Thyrotropin-releasing hormone receptor (Homo sapiens) (UniProt P34981); assay: qHTS assay to identify small molecule agonists of the thyrotropin-releasing hormone receptor (TRHR) signaling pathway (AID 1346891; calls by dose curve;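 also: HEK293 cells expressing TRHR with calcium dye readout; series mostly up to about 58 µM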)
In short: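 Kinetic fluorescence (3 min, 1 s intervals) reported intracellular calcium after compound transfer onto TRHR-Hek293 cells pre-loaded with dye for 2 h at 37 °C.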

[2] = Human pregnane X receptor (PXR) small molecule agonists, qHTS cell viability counter screen (AID 1346977); also: nearly all actives have a fitted effect of over 50% in size; also: potency is read from the fitted curve at half-maximal effect
In short: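 HepG2 cells stably carrying the PXR-Luc reporter are cultured with 5% charcoal-stripped FBS and treated with compounds for 24hr. CellTiter-Fluor is added at 23hr and fluorescence is read after 1hr.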

[3] = Caspase-3/7 induction in HepG2 cells by small molecules, qHTS assay (AID 1346978); also: nearly all actives have a fitted effect of over 15% in size; also: potency is read from the fitted curve at half-maximal effect
In short: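 Wild-type HepG2 cells (2,000/well) were settled 5 h at 37 C, 5% CO2, then exposed to compounds in DMSO for 17 h. Caspase-3/7 activity was read by luminescence 30 min after adding Caspase-Glo 3/7 reagent at room temperature.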

[4] = Caspase-3/7 induction in CHO-K1 cells by small molecules, qHTS assay (AID 1346980); also: nearly all actives have a fitted effect of over 15% in size
In short: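 Wild-type cells were seeded at 1,500 per well and settled 5 hr at 37 C, 5% CO2, then exposed to DMSO-dissolved compounds for 17 hr. Caspase-Glo 3/7 reagent was added, and luminescence was read after 30min at room temperature.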

[5] = Caspase-3/7 induction in HepG2 cells by small molecules, qHTS cell viability counter screen (AID 1346981); also: nearly all actives have a fitted effect of over 30% in size; also: potency is read from the fitted curve at half-maximal effect
In short: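 The parent HepG2 line is plated at 2,000 cells per well and rested 5 hr before compound pinning from DMSO stocks. Following a 16-hr treatment at 37 C, a fluorogenic live-cell substrate (CellTiter-Fluor) reports viability after 1 hr.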

[6] = target: Nuclear receptor subfamily 1 group I member 2 (Homo sapiens) (UniProt O75469); assay: Human pregnane X receptor (PXR) small molecule agonists, qHTS assay (AID 1346982); also: nearly all actives have a fitted effect of over 35% in size; also: potency is read from the fitted curve at half-maximal effect
In short: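 After plating in 5% charcoal-stripped FBS and a 5 hr rest, PXR-Luc HepG2 cells received compounds in DMSO. Following 24 hr at 37 C, ONE-Glo was added and light output read.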

[7] = target: Nuclear receptor subfamily 1 group I member 2 (Rattus norvegicus) (UniProt Q9R1A7); assay: Rat pregnane X receptor (rPXR) activation by small molecules, qHTS assay (AID 1346983); details: rPXR luciferase reporter cells, One-Glo luminescence, 24 h; max activation: stronger effect = higher value; also: nearly all actives have a fitted effect of over 20% in size
In short: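 Cell-based rPXR luciferase reporter assay, 2,000 cells per well, rested 5hr at 37 C before compound addition in DMSO, then 24 hr at 37 C. One-Glo reagent was added and luminescence read after 30 min at room temperature.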

[8] = target: Nuclear receptor subfamily 1 group I member 2 (Homo sapiens) (UniProt O75469); assay: CYP3A4 induction through human pregnane X receptor (PXR) by small molecules, qHTS assay (AID 1346984); also: nearly all actives have a fitted effect of over 40% in size; also: potency is read from the fitted curve at half-maximal effect
In short: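 Human PXR activation is tracked via CYP3A4 promoter-luciferase in DPX-2 (HepG2) cells. Compounds treat cells for 24hr at 37C, and luminescence is read after One-Glo.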

[9] = target: Nuclear receptor subfamily 1 group I member 2 (Homo sapiens) (UniProt O75469); assay: Human pregnane X receptor (PXR) activation by small molecules, qHTS assay (AID 1346985); also: nearly all actives have a fitted effect of over 40% in size; also: potency is read from the fitted curve at half-maximal effect
In short: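 DPX-2 cells (HepG2 co-transfected with a PXR response element and a CYP3A4-promoter luciferase construct) were seeded at 2,000 per well, rested 5 hr at 37C, then exposed to DMSO-dissolved compounds for 24 hr. Activation was read as luciferase luminescence.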

[10] = target: Cytochrome P450 2D6 (Homo sapiens) (UniProt P10635); assay: Cytochrome P450 Family 2 Subfamily D Member 6 (CYP2D6) small molecule antagonists: luciferase reporter qHTS assay (AID 1671196); also: nearly all actives have a fitted effect of over 50% in size; also: potency is read from the fitted curve at half-maximal effect
In short: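 Quantitative HTS of Tox21 chemicals against CYP2D6 using a luminescent proluciferin substrate. After NADPH addition, 1 h room-temperature reaction; luminescence recorded 20 min post detection reagent.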

[11] = target: Cytochrome P450 2C19 (Homo sapiens) (UniProt P33261); assay: Cytochrome P450 Family 2 Subfamily C Member 19 (CYP2C19) small molecule antagonists: luciferase reporter qHTS assay (AID 1671197); also: nearly all actives have a fitted effect of over 65% in size; also: potency is read from the fitted curve at half-maximal effect
In short: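 Compounds were tested on CYP2C19 activity via proluciferin conversion to luciferin. The 37C, 1 h reaction followed NADPH addition; detection reagent stopped it.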

[12] = target: Cytochrome P450 2C9 (Homo sapiens) (UniProt P11712); assay: Cytochrome P450 Family 2 Subfamily C Member 9 (CYP2C9) small molecule antagonists: luciferase reporter qHTS assay (AID 1671198); also: nearly all actives have a fitted effect of over 50% in size; also: potency is read from the fitted curve at half-maximal effect
In short: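 CYP2C9 activity was measured with a P450-Glo proluciferin substrate. Enzyme–substrate mix was held with compound for 10 min at room temperature, then NADPH regeneration solution was added for 1 h at 37C. Luciferin product was read as luminescence.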

[13] = Caspase-3/7 induction in CHO-K1 cells by small molecules, qHTS cell viability counter screen (AID 1346979); also: nearly all actives have a fitted effect of over 35% in size; also: potency is read from the fitted curve at half-maximal effect
In short: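 Seeding: 1,500 CHO-K1 cells/well. Rest: 5hr, 37C. Treatment: compounds in DMSO, 16hr. Read: CellTiter-Fluor, 1hr, fluorescence.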

[14] = target: Voltage-gated inwardly rectifying potassium channel KCNH2 (Homo sapiens) (UniProt Q12809); assay: Human Ether-a-go-go-Related Gene (hERG) channel small molecule antagonists: fluorescence cell-based qHTS assay (AID 1671200); also: nearly all actives have a fitted effect of over 50% in size; also: potency is read from the fitted curve at half-maximal effect
In short: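 First, 1000 cells per well are seeded and cultured overnight at 37 C. Next, FluxOR II dye is loaded for 1 h at room temperature, protected from light. After 10 more minutes, stimulus is added and fluorescence is read.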

[15] = target: Cytochrome P450 3A4 (Homo sapiens) (UniProt P08684); assay: Cytochrome P450 Family 3 Subfamily A Member 4 (CYP3A4) small molecule antagonists: luciferase reporter qHTS assay (AID 1671201); also: nearly all actives have a fitted effect of over 50% in size; also: potency is read from the fitted curve at half-maximal effect
In short: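 Enzyme and proluciferin substrate are mixed with test chemicals for 10 min, then NADPH regeneration system drives turnover for 1 h at room temperature. A detection reagent halts the reaction; luminescence after 20 min gives relative activity.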

[16] = target: Cytochrome P450 1A2 (Homo sapiens) (UniProt P05177); assay: Cytochrome P450 Family 1 Subfamily A Member 2 (CYP1A2) small molecule antagonists: luciferase reporter qHTS assay (AID 1671199); also: nearly all actives have a fitted effect of over 50% in size; also: potency is read from the fitted curve at half-maximal effect
In short: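 Quantitative high-throughput format using the P450-Glo CYP1A2 system. Reaction initiated by NADPH regeneration solution, 1 h at room temperature, then stopped with detection reagent; luminescence measured 20 min later.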

Nuclear receptor subfamily 1 group I member 2 (Rattus norvegicus), sequence (Q9R1A7 whole entry, looked up): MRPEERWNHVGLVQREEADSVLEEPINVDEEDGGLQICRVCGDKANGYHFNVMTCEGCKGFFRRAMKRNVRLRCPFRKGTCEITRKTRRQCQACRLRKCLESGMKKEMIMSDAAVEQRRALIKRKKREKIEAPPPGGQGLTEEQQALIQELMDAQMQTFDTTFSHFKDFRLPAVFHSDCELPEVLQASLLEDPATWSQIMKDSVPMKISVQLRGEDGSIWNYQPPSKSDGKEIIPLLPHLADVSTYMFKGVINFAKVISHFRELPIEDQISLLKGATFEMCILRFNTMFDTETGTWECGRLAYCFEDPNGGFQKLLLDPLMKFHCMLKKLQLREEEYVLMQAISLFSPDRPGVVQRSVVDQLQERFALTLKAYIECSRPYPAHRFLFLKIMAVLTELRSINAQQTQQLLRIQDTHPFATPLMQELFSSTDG
Cytochrome P450 2C19 (Homo sapiens), sequence (P33261 whole entry, looked up): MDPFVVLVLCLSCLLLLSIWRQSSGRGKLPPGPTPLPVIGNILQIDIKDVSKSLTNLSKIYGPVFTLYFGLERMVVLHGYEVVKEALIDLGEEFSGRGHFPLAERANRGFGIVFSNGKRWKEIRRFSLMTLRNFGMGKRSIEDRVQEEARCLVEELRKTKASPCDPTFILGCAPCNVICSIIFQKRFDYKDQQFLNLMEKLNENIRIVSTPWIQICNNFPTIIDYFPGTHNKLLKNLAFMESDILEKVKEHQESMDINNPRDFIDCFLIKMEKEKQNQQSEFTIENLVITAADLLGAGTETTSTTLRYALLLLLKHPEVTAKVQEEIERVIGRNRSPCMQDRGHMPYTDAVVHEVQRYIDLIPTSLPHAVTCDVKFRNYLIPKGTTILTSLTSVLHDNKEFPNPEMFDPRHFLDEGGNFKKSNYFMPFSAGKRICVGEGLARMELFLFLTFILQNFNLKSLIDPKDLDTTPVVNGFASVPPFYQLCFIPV
Nuclear receptor subfamily 1 group I member 2 (Homo sapiens), sequence (O75469 whole entry, looked up): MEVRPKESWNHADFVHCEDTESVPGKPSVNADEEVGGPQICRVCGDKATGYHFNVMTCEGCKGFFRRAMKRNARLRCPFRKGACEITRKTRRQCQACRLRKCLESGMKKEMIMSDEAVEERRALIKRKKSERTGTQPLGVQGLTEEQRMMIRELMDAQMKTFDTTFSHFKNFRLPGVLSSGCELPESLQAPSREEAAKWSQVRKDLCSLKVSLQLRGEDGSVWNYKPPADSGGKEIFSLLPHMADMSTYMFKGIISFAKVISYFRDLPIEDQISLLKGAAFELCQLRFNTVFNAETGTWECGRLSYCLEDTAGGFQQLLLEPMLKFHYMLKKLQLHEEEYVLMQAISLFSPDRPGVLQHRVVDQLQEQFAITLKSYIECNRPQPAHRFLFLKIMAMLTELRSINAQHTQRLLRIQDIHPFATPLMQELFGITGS
Voltage-gated inwardly rectifying potassium channel KCNH2 (Homo sapiens), sequence (Q12809 whole entry, looked up): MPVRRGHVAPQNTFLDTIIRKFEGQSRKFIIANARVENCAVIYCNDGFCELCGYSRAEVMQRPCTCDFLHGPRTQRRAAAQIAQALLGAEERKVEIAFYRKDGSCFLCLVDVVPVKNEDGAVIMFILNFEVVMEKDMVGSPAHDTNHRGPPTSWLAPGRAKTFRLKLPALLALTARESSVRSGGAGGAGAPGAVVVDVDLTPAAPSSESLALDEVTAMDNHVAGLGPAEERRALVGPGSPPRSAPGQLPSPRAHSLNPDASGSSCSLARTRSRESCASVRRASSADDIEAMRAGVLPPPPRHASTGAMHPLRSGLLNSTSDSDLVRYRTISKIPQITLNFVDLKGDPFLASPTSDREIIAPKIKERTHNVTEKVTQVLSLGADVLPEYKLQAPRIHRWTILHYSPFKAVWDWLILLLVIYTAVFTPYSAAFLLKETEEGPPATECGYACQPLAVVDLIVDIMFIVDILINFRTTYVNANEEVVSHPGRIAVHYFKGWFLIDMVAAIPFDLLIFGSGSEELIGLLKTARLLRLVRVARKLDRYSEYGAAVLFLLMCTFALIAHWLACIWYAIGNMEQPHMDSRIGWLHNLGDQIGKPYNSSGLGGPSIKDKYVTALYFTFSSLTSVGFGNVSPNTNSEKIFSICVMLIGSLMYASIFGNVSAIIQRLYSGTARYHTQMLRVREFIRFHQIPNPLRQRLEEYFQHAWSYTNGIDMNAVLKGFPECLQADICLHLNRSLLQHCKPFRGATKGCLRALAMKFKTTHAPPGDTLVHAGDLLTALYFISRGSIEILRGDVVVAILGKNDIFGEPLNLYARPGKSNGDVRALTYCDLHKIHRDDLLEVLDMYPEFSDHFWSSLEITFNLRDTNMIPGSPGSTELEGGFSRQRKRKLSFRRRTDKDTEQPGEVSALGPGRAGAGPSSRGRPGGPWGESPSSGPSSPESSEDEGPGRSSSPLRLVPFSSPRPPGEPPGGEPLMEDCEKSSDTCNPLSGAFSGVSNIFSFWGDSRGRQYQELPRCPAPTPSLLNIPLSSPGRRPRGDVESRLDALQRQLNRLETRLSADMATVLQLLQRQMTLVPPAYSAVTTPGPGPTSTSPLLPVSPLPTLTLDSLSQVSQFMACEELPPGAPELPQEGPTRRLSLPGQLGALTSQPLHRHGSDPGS
Cytochrome P450 2D6 (Homo sapiens), sequence (P10635 whole entry, looked up): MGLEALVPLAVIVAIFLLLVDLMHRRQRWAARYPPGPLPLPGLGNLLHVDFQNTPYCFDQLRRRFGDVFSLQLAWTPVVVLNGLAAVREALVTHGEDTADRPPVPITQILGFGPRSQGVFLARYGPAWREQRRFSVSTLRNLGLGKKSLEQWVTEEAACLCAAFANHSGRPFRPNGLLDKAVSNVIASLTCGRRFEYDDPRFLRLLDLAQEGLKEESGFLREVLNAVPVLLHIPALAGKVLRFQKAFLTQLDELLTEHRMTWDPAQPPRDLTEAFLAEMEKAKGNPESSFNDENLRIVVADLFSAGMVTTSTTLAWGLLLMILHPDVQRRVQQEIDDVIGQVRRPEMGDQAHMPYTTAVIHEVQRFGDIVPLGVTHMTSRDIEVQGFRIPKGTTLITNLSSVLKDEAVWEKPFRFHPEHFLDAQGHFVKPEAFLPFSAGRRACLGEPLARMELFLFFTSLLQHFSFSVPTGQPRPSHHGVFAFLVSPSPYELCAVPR
Cytochrome P450 1A2 (Homo sapiens), sequence (P05177 whole entry, looked up): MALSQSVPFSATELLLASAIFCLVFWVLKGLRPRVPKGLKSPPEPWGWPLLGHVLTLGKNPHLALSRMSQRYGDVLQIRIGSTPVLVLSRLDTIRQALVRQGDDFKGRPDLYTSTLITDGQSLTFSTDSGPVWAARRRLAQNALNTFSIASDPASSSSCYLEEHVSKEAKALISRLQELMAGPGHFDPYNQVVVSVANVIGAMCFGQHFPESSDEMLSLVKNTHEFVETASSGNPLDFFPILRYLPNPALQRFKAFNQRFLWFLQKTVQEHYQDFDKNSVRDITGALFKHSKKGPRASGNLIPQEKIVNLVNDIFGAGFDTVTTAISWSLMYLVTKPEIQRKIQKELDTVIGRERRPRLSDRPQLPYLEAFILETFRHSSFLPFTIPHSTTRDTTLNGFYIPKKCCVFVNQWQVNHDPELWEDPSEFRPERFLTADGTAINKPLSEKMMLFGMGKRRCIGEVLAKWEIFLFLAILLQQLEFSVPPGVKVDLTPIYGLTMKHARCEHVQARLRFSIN
Cytochrome P450 3A4 (Homo sapiens), sequence (P08684 whole entry, looked up): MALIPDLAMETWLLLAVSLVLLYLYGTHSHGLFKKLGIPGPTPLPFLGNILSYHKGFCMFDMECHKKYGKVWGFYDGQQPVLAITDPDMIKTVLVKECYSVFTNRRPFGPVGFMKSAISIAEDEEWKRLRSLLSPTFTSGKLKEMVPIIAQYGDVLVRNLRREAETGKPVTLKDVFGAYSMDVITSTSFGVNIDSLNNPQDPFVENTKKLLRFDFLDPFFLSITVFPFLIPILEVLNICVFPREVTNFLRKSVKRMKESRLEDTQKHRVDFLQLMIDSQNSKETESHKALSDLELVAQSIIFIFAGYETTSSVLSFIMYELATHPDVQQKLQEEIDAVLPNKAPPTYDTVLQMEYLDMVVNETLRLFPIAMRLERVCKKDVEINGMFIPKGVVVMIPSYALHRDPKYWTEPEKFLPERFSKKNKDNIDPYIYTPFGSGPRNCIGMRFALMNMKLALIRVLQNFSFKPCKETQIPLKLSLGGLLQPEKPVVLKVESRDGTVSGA
Cytochrome P450 2C9 (Homo sapiens), sequence (P11712 whole entry, looked up): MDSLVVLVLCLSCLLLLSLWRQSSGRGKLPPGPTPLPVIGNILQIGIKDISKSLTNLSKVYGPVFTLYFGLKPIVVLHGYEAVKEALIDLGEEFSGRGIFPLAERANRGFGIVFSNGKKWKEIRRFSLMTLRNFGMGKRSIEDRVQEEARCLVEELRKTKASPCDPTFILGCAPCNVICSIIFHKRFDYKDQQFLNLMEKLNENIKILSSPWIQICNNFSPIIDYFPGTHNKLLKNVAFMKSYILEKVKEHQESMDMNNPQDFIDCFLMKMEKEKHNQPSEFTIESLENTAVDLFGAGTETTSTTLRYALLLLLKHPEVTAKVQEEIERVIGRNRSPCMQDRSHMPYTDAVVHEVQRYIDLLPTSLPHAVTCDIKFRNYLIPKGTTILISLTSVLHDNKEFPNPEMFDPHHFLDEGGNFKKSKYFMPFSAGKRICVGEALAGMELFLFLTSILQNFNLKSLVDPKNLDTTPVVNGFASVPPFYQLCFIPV
Thyrotropin-releasing hormone receptor (Homo sapiens), sequence (P34981 whole entry, looked up): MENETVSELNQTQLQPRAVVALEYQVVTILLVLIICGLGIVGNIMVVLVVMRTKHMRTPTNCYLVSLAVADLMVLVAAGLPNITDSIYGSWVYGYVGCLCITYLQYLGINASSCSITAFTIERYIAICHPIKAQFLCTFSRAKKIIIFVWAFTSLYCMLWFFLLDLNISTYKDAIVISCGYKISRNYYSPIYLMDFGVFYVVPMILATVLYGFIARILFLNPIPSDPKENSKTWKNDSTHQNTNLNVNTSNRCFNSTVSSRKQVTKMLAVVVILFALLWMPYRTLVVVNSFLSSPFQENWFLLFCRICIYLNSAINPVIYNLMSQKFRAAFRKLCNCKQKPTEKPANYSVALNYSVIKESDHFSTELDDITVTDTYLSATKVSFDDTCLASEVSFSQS

Row | Compound | Potency [1] | Potency [2] | Potency [3] | outcome [4] | Potency [5] | Potency [6] | max activation [7] [%] | Potency [8] | Potency [9] | Potency [10] | Potency [11] | Potency [12] | Potency [13] | Potency [14] | Potency [15] | Potency [16]
1 | CCCCCC=CCC=CCCCCCCCC(=O)OCC | inactive | inactive | inactive | inactive | inactive | 29.8 µM (active) | -2.8 | inactive | inactive | inactive | 21.9 µM (active) | 15.5 µM (active) | – | – | – | –
2 | C[Si](NC1CCCCC1)(NC1CCCCC1)NC1CCCCC1 | inactive | inactive | inactive | inactive | inactive | inactive | – | – | – | – | – | – | inactive | inactive | inactive | –
3 | Oc1ccc(Nc2ccccc2)cc1 | inactive | inactive | inactive | inactive | inactive | 54.5 µM (active) | – | – | – | 63.3 µM (active) | 20 µM (active) | 28.3 µM (active) | – | inactive | inactive | 31.7 µM (active)
4 | CCOC(=O)CC(=O)C(=O)OCC | inactive | inactive | inactive | inactive | inactive | – | – | – | – | – | 35.6 µM (active) | 39.9 µM (active) | inactive | 49 µM (active) | 71 µM (active) | 31.7 µM (active)
5 | CCCCC/C(=C\c1ccccc1)CO | inactive | inactive | – | inactive | inactive | inactive | – | – | – | – | 1.76 µM (active) | 39.4 µM (active) | – | – | inactive | –
6 | CC1(C)O[C@@H]2C[C@H]3[C@@H]4CCC5=CC(=O)C=C[C@]5(C)[C@H]4[C@@H](O)C[C@]3(C)[C@]2(C(=O)CO)O1 | inactive | inactive | inactive | inactive | inactive | – | – | 1.58 µM (active) | – | 38.9 µM (active) | inactive | – | inactive | inactive | 3.47 µM (active) | inactive
7 | O=C(CCCN1CCC(O)(c2ccc(Br)cc2)CC1)c1ccc(F)cc1 | inactive | inactive | – | inactive | inactive | – | – | 11.2 µM (active) | 11.2 µM (active) | 2.45 µM (active) | inactive | inactive | inactive | 0.239 µM (active) | inactive | inactive
8 | Cc1ccc(S(=O)(=O)NC2CCCCC2)cc1 | inactive | inactive | inactive | inactive | inactive | 27.1 µM (active) | – | – | – | inactive | – | 22.3 µM (active) | – | inactive | 17.7 µM (active) | –
9 | Nc1ccc(C(=O)OCCCOC(=O)c2ccc(N)cc2)cc1 | inactive | inactive | inactive | inactive | inactive | 54.5 µM (active) | – | – | – | 39.9 µM (active) | 17.8 µM (active) | 7.1 µM (active) | – | – | – | –
10 | CCc1c2c(nc3ccc(OC(=O)N4CCC(N5CCCCC5)CC4)cc13)-c1cc3c(c(=O)n1C2)COC(=O)[C@]3(O)CC | inactive | inactive | – | inactive | – | inactive | -2.7 | inactive | inactive | inactive | – | inactive | inactive | inactive | inactive | –
11 | CCCCCCCCCCCCCCC[C@H](O)[C@@H](N)CO | inactive | inactive | – | inactive | inactive | inactive | 0.49 | inactive | inactive | – | inactive | inactive | inactive | inactive | inactive | –
12 | CN(C)C(=O)Nc1ccc(Oc2ccc(Cl)cc2)cc1 | inactive | inactive | inactive | inactive | – | 10.9 µM (active) | – | – | – | – | 17.8 µM (active) | 35.6 µM (active) | 54.5 µM (active) | inactive | – | –
13 | CC1=C(C=O)C(C)(C)CCC1 | inactive | inactive | inactive | inactive | – | 27.3 µM (active) | – | – | – | inactive | – | – | inactive | inactive | – | inactive
14 | O=C(N[C@@H](c1ccccc1)[C@@H]1CCCCN1)c1cccc(C(F)(F)F)c1Cl | inactive | 54.5 µM (active) | 54.5 µM (active) | inactive | 61.1 µM (active) | – | – | – | – | 1.26 µM (active) | 17.8 µM (active) | 63.3 µM (active) | – | – | 1.59 µM (active) | inactive
15 | CC(C)(C)C(=O)C(Oc1ccc(Cl)cc1)n1ccnc1 (centres undefined) | inactive | inactive | inactive | inactive | inactive | 23.7 µM (active) | – | – | 15.8 µM (active) | – | 1.38 µM (active) | 2.75 µM (active) | – | inactive | – | 17.4 µM (active)
16 | CC(=O)[C@H]1CC[C@H]2[C@@H]3C[C@H](C)C4=CC(=O)CC[C@]4(C)[C@H]3[C@@H](O)C[C@]12C | inactive | inactive | inactive | inactive | inactive | 13.3 µM (active) | – | inactive | inactive | inactive | – | 1.23 µM (active) | – | inactive | – | inactive
17 | Cc1cc(O)c2c(O)c3c(O)cccc3cc2c1 | inactive | inactive | inactive | inactive | inactive | 11.9 µM (active) | – | – | – | – | 4.36 µM (active) | 4.9 µM (active) | – | inactive | – | –
18 | Nc1ccc(Cl)cc1[N+](=O)[O-] | inactive | inactive | inactive | inactive | – | 60.5 µM (active) | – | – | – | – | inactive | inactive | – | inactive | – | 9.93 µM (active)
19 | CCC1(C)CC(=O)NC1=O (centres undefined) | inactive | – | inactive | inactive | inactive | inactive | – | inactive | inactive | inactive | inactive | inactive | inactive | inactive | inactive | inactive
20 | CC(C)(C)CC(C)(C)c1ccc(OCCO)cc1 | inactive | 27.1 µM (active) | – | inactive | 48.3 µM (active) | 15.3 µM (active) | -7.23 | 3.55 µM (active) | inactive | inactive | 79.2 µM (active) | 31.5 µM (active) | 54.2 µM (active) | – | 17.7 µM (active) | inactive
21 | Nc1nc(Cl)nc2c1ncn2[C@@H]1O[C@H](CO)[C@@H](O)[C@@H]1F | inactive | inactive | inactive | inactive | inactive | 0.531 µM (active) | -7.37 | – | 1 µM (active) | inactive | inactive | inactive | – | inactive | inactive | inactive
22 | Cc1nc2ccccn2c(=O)c1CCN1CCC(C(=O)c2ccc(F)cc2)CC1 | inactive | – | inactive | inactive | inactive | inactive | – | – | – | 4.36 µM (active) | inactive | inactive | inactive | 9.52 µM (active) | inactive | inactive

From PubChem BioAssay (Tox21)
